Test results published in ChEMBL document CHEMBL3988442, “University of Dundee, Small-Polar-MMV Screening Library” (2021).
For part of these data: Measured potencies and affinities stand elsewhere.

Tests used:
Set-up in all cases: scale not given: direction of the effect not stated beside the values
[1] = molecular target: Protein translocase subunit SecA (Escherichia coli (strain K12)) (UniProt P10408); assay: Assay to Identify E. coli SecA ATPase Inhibitors; type: functional; details: 30 µM
[2] = molecular target: T1, Ubiquitin-activating enzyme e1, putative (Leishmania donovani (strain BPK282A1)) (UniProt E9BSI1); assay: Leishmania donovani Ubiquitin Activating Enzyme (LdE1); type: functional; details: 30 µM
T1 sequence (whole entry): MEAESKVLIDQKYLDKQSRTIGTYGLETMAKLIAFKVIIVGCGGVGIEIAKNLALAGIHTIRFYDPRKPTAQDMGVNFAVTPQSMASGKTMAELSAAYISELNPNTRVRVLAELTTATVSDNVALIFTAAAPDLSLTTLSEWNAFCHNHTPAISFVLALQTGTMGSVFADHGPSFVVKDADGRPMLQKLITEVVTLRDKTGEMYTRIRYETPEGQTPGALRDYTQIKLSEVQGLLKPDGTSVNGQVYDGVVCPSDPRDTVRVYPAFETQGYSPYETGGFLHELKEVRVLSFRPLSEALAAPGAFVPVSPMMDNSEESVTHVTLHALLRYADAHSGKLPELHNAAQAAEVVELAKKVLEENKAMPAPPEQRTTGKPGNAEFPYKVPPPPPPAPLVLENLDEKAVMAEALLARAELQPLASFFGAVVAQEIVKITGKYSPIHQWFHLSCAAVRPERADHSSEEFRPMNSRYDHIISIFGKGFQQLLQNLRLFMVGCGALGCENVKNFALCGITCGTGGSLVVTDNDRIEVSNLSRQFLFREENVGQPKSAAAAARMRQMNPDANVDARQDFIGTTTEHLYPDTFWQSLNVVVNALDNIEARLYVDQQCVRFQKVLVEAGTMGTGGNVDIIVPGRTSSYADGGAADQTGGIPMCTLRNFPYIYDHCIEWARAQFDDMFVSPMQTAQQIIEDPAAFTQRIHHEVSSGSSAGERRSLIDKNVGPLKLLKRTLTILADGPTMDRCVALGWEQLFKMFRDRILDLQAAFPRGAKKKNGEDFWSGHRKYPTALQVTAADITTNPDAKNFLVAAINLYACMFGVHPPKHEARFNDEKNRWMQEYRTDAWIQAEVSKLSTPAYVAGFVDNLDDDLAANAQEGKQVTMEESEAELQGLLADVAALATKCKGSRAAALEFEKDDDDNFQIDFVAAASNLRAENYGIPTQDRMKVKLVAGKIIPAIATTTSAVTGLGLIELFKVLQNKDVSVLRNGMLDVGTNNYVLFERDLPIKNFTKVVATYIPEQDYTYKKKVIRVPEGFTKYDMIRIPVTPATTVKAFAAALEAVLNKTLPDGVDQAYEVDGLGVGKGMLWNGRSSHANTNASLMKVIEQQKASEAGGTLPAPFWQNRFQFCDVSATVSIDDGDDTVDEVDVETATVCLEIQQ

[3] = molecular target: Sialic acid-binding Ig-like lectin 9 (Homo sapiens) (UniProt Q9Y336); assay: Hs-Siglec9 ALPHAscreen SOP 20170721; details: 10 µM
Chain of Sialic acid-binding Ig-like lectin 9 (Homo sapiens) (Q9Y336 whole entry): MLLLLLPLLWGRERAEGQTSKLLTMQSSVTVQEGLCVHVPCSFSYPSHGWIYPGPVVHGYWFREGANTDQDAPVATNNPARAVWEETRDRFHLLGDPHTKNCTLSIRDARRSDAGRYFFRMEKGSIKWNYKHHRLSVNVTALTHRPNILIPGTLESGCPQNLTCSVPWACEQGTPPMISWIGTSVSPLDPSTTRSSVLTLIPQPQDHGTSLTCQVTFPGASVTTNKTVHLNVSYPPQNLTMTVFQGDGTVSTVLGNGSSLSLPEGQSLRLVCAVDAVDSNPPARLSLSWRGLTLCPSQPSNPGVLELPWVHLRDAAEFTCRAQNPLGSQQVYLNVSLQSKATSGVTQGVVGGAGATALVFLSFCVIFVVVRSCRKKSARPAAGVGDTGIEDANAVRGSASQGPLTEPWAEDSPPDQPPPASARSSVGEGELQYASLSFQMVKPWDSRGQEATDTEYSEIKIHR

Trypanosoma cruzi = assay: Trypanosoma cruzi phosphomannomutase and mannose-1-phosphate guanylyltransferase assay; type: functional; details: 10 µM
[4] = molecular target: T2, Arginase-2, mitochondrial (Homo sapiens) (UniProt P78540); assay: in vitro enzyme assay to detect the production of urea directly proportional to the activity of Arginase II; type: functional; details: 33.3 µM; further: in the data most compounds retested in dose-response had high values
T2 sequence (whole entry): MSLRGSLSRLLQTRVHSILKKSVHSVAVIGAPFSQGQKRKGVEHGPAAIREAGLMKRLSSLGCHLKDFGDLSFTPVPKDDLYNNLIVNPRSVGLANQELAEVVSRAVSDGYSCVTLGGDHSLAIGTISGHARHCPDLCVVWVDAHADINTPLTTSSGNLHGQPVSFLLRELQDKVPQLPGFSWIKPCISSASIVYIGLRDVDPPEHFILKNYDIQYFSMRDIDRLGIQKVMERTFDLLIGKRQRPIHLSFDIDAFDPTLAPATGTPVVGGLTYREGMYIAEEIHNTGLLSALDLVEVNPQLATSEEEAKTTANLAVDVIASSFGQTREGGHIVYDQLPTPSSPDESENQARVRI

[5] = molecular target: T3, Proteasome subunit beta (Trypanosoma cruzi) (UniProt O96673); assay: Trypanosoma cruzi proteasome chymotrypsin-like activity (TcProtChymo) assay.; further: in the data most compounds retested in dose-response had high values; type: functional; details: 9.37 µM
T3 sequence (whole entry): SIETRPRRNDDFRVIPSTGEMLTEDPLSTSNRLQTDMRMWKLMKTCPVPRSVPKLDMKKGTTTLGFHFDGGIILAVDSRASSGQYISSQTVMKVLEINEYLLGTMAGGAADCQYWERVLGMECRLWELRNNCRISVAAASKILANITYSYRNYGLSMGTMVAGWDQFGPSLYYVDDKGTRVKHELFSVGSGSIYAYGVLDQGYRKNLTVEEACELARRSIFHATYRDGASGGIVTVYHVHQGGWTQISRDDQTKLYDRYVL

Homo sapiens = organism: Homo sapiens; assay: To identify inhibition of the IFN signalling (Jak-Stat) pathway via expression of an eGFP reporter gene under the control of an IFN-stimulated response element (ISRE) containing MxA promoter.; type: functional; details: 30 µM
[6] = molecular target: T4, Tyrosyl-tRNA synthetase, putative (Trypanosoma cruzi (strain CL Brener)) (UniProt Q4DSP6); assay: Trypanosoma cruzi tyrosyl tRNA synthetase (TcYRS) _High Tyrosine SOP; type: functional; details: 30 µM; further: in the data most compounds retested in dose-response had high values
T4 sequence (whole entry): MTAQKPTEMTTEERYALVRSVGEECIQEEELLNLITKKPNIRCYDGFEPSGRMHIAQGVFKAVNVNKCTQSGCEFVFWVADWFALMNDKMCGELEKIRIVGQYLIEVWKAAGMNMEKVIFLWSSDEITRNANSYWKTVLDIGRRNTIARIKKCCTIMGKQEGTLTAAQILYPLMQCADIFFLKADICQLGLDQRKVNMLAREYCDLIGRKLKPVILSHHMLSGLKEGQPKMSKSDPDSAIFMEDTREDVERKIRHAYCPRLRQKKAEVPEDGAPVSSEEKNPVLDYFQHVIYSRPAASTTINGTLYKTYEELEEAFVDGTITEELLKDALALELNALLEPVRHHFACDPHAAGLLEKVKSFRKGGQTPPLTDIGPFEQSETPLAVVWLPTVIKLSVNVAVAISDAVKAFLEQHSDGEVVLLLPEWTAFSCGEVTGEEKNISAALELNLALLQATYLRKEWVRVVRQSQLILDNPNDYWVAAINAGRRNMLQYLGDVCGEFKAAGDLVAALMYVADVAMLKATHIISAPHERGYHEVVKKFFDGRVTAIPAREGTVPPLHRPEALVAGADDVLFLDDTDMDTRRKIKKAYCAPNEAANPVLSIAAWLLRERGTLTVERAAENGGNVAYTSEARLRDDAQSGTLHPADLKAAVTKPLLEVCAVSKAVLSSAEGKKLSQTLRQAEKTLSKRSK

[7] = molecular target: T4, Tyrosyl-tRNA synthetase, putative (Trypanosoma cruzi (strain CL Brener)); assay: Trypanosoma cruzi tyrosyl tRNA synthetase (TcYRS) SOP; type: functional; details: 30 µM
[8] = molecular target: Chromo domain-containing protein 1 (Saccharomyces cerevisiae (strain ATCC 204508 / S288c) (Baker's yeast)) (UniProt P32657); assay: ScCHD-1 Enzyme Inhibition Assay; type: functional; details: 30 µM; further: in the data most compounds retested in dose-response had high values
Chain of Chromo domain-containing protein 1 (Saccharomyces cerevisiae (strain ATCC 204508 / S288c) (Baker's yeast)) (P32657 whole entry, the tested form may be a part): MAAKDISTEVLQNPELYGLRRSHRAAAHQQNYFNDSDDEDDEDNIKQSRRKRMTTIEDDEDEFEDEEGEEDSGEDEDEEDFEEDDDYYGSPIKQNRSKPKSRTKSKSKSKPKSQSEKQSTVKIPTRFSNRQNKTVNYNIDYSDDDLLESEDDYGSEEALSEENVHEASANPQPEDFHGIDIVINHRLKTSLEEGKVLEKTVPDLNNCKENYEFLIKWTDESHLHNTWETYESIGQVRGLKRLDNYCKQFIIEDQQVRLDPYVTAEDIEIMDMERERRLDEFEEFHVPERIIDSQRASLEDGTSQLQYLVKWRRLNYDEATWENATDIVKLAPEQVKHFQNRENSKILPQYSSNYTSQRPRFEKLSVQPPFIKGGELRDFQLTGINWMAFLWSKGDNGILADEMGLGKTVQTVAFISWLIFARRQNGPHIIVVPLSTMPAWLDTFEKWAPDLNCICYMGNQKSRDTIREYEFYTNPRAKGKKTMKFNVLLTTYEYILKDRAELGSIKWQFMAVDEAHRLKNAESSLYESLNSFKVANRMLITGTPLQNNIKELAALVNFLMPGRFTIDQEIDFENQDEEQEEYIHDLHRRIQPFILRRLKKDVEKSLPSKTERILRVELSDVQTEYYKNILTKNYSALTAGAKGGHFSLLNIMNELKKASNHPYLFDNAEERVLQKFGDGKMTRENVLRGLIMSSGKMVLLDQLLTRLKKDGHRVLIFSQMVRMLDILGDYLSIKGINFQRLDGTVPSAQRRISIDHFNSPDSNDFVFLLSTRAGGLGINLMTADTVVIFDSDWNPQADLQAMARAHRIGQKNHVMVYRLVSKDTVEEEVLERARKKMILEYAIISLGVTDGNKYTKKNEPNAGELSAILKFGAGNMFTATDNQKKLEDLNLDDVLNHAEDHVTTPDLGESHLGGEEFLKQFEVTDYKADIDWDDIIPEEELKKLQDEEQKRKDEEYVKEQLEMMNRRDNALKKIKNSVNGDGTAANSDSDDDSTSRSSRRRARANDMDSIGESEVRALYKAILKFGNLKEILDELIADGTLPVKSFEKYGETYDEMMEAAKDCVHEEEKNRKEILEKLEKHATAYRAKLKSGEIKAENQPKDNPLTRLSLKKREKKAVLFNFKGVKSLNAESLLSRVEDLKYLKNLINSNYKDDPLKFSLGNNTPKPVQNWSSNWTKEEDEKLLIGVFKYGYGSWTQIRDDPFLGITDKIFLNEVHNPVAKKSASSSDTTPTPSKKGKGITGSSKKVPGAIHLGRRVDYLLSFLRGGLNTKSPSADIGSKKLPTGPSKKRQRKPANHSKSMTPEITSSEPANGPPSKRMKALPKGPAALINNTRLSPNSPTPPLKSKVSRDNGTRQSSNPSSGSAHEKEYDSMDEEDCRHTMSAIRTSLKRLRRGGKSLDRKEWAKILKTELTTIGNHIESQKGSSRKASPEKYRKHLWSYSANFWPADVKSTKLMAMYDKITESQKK

Chain of Protein translocase subunit SecA (Escherichia coli (strain K12)) (P10408 whole entry): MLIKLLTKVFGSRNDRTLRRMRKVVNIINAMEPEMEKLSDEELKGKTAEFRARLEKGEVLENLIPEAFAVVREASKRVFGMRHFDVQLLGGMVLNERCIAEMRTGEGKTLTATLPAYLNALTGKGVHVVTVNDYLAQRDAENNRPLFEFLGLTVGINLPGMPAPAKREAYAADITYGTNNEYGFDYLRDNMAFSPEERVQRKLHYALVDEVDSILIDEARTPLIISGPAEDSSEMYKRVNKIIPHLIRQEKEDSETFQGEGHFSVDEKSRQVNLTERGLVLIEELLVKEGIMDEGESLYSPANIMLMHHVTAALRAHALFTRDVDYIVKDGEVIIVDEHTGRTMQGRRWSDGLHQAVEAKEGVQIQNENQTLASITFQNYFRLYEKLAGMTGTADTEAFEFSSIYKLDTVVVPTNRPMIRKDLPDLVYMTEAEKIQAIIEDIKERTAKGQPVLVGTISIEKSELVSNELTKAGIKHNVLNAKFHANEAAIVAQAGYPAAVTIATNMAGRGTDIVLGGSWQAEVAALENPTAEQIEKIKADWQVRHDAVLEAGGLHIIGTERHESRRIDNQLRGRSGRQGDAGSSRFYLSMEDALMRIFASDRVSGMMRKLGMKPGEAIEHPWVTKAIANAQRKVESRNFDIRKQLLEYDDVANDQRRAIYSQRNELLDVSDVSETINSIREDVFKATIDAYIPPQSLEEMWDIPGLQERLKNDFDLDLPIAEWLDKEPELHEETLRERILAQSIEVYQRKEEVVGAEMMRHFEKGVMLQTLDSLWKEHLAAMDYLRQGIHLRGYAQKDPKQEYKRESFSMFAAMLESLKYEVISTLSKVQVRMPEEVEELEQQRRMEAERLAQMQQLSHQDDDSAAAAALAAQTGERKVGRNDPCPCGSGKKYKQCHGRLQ

Row | SMILES | Percent Effect [1] [%] | Percent Effect [2] [%] | Percent Effect [3] [%] | Percent Effect (Trypanosoma cruzi) [%] | Percent Effect [4] [%] | Percent Effect [5] [%] | Percent Effect (Homo sapiens) [%] | Percent Effect [6] [%] | Percent Effect [7] [%] | Percent Effect [8] [%]
1 | Cc1ccc(C(=O)N2C[C@H]3CCC[C@@]3(COCc3cccnc3)C2)s1 | -4.31 | 6.49 | -5.03 | -4.38 | 1.22 | 15.4 | 3.36 | 5.79 | 5.13 | 5.28
2 | Cc1cc(C)n2cc(CN3CCCC3Cn3nc(C)nc3C)nc2n1 (stereo not given) | -6.31 | -2.67 | 2.66 | 3.41 | 3.1 | 10.6 | 1.56 | 16.3 | 15.4 | -6.76
3 | CN(CC(=O)Nc1ccc(Br)cn1)C(=O)Cc1ccc(O)cc1 | -6.43 | -18.7 | 0.45 | 2.61 | -0.887 | 8.4 | 0.283 | 3.68 | -82 | -5.7
4 | CCOc1ncccc1NC(=O)NC1CCCN(c2ncccn2)C1 (stereo not given) | 0.363 | 23.4 | 1.83 | 4.66 | -8.4 | 13.3 | 8.06 | 11.8 | 30.6 | -4.97
5 | O=C(NCCc1coc(-c2ccc(F)cc2)n1)NC1CCC(O)CC1 (stereo not given) | -5.41 | 21.3 | 5.86 | 5.82 | -0.887 | 15.7 | 6.59 | 5.79 | 15.4 | -15.6
6 | Cc1cc(NC(=O)CCN(CC2CCOC2)C2CC2)no1 (stereo not given) | -3.2 | 21.3 | -0.377 | 1.21 | -2.22 | 10.3 | 8.07 | 3.68 | 15.4 | -13.2
7 | Cc1nc(C)n(CC2CCCN2Cc2nc3ccccc3nc2C)n1 (stereo not given) | -4.08 | 0 | 4.74 | -0.402 | 1.33 | 15.5 | 2.68 | 5.79 | 7.69 | -11.7
8 | O=C1NCCN(CC2CC2)C12CCN(Cc1ccco1)CC2 | -2.83 | 9.09 | -15.9 | -9.45 | 2.83 | 18.8 | 10.4 | 2.63 | -2.56 | -3.23
9 | CC[C@@H]1N(Cc2ccsc2)CCC[C@]12CCC(=O)N2CCOC | -4.26 | 19.5 | -1.28 | -3.19 | 4.11 | 10.9 | -2.54 | 7.73 | 7.5 | -3.65
10 | CN(C)c1ccc(NC(=O)NCc2ccccn2)cn1 | -1.7 | 20.8 | -3.66 | -3.92 | -0.205 | 11.9 | -8.9 | 5.88 | 18.8 | -9.39
11 | Cc1ccc(-c2nc(CN3CCn4c(nnc4C4CC4)C3)co2)cc1 | -5.43 | -5.33 | -0.413 | -1.41 | 0 | 9.92 | -8.93 | 6.84 | 12.8 | -6.77
12 | Cc1ccc(-c2nc(CCNC(=O)NC3CCN(C)CC3)co2)cc1 | -4.38 | 8 | -2.04 | 1.81 | -4.88 | 12.3 | 9.37 | 3.68 | 5.13 | -12.9
13 | O=C(NCC(=O)N1CCCCC1)c1ccoc1 | 2.38 | 13 | 0.0749 | -7.46 | 2.25 | 17.2 | 18.2 | 4.9 | 18.8 | -8.97
14 | COC(=O)C1CCN(C(=O)c2ccc(C)c(NS(C)(=O)=O)c2)CC1 | -9.4 | -5.41 | -2.25 | -3.2 | -3.85 | 8.9 | -0.867 | 1.6 | 2.44 | 5.38
15 | CC(O)(CN1CCC2(CC1)OCCO2)c1cccc(C(F)(F)F)c1 (stereo not given) | 1.91 | 10.4 | 8.88 | -0.187 | -2.25 | 2.98 | 18.4 | 3.92 | 21.2 | -7.48
16 | CC(C)(C)c1nnc(CN2CCCC(Cn3cncn3)C2)o1 (stereo not given) | -2.1 | -2.56 | 0.0313 | 4.41 | 0.41 | -1.79 | 8 | 2.39 | 1.21 | -1.8
17 | CNC(=O)[C@@H]1C[C@H]2CN(Cc3nccs3)C[C@H]2N1C | 0.644 | 27.3 | -2.68 | 0.75 | 2.28 | 19.7 | 11.3 | 12.6 | 22.5 | -5.35
18 | Cc1ncc(-c2ccnc(N3CCN(C)CC3)n2)c(-c2cccnc2)n1 | -1.44 | 8 | -2.21 | -9.24 | -39.9 | 8.57 | 8.85 | 4.74 | -2.56 | -12.5
19 | CCCNC(=O)c1cc2c(c3ccccc3n2C)n1C(=O)N(C)C | -4.26 | -1.3 | 2.88 | -5.16 | 1.22 | 9.62 | -12.8 | 2.63 | 5.13 | -7.15
20 | CNc1cc(N2CCCC2CNCc2cnc(C)cn2)ncn1 (stereo not given) | -4.22 | 0 | -3.13 | 1.78 | 6.15 | 2.47 | 21.4 | 2.39 | 1.21 | 2.01
21 | CCc1ccsc1C(=O)N1CCN(C(=O)CC(F)(F)F)CC1 | 2.23 | 18.2 | 11.7 | 1.68 | 1.02 | 10.5 | -19.1 | 6.86 | 23.5 | -4.02
22 | COc1ccc2c(c1)OCC(CNC(=O)c1ccncc1)C2 (stereo not given) | -6.47 | 13.5 | 11.5 | 7.66 | 43.7 | 20.4 | 32.2 | 7.98 | 19.5 | 71.9
23 | Cc1cnn(CC2CCCCN2CCn2cncn2)c1 (stereo not given) | -1.55 | 16 | -7.29 | -3.61 | 4.88 | 14.2 | 5.08 | 5.79 | 7.69 | -6.72
24 | CNc1snc(C)c1C(=O)N1CCCC(n2nc(C)cc2C)C1 (stereo not given) | -9.36 | 13.3 | 16.1 | 6.02 | -3.1 | 5.68 | -7.89 | 4.74 | 15.4 | -14.8
